From PubChem BioAssay (NCI)
About 79,000 compounds went through this panel and 15% of them were active in at least one assay; those are over-represented in the sample as a whole. Values without a mark were called inactive. The source made the active and inactive calls. Rule as the data show it: active = growth inhibition above about 70%; inactive = the rest.

Experiment: NCI Yeast Anticancer Drug Screen. Data for the mec2-1 strain (AID 157)
Settings: S. cerevisiae mec2-1 strain, at 5.0 µM (retest, dose inferred, filed as 0.5), hits give high values
Procedure, shortened: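 Strain: mec2-1 (DNA repair/cell cycle alteration). Compound exposure, then growth measured; inhibition expressed relative to vehicle.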
`c1ccc(NC2=NCCN2)nc1` showed a growth inhibition of -26%. `C[CH2][Sn]([CH2]C)([CH2]C)[O]C(=O)CO` gave a growth inhibition of 10%. For `CC12CCC(O)CC1CCC1C2CCC2(C)C1CC1CC(=O)OC12` (configuration not stated), the growth inhibition was 58%. `Nc1ccc(N=Nc2ccccc2)cc1` gave a growth inhibition of -4%. `C[n+]1c(/C=C/c2ccc(O)c3ncccc23)[se]c2ccccc21` gave a growth inhibition of 2%. `COC(=O)C1=C(C)N2CCSC2(C)C(C(=O)OC)C1c1cccc(Cl)c1` (configuration not stated) gave a growth inhibition of 4%. With `O=[N+]([O-])/C=C/c1ccccc1` the growth inhibition was 85% (active). In the case of `CC12CCC(O)CC1CCC1C2CCC2(C)C(C(=O)CC(O)C(F)(F)F)CCC12` (configuration not stated), the growth inhibition was 8%. For `CC(C)NCC(O)c1ccc(O)c(O)c1.[Pt].c1ccc([PH+](c2ccccc2)c2ccccc2)cc1.c1ccc([PH+](c2ccccc2)c2ccccc2)cc1`, the growth inhibition was -6%. For `CCOC(=O)/C(=C\c1ccc(C(=O)OC)cc1)[Se]c1ccccc1`, the growth inhibition was 6%. `CC/C(=C/c1ccc2c(c1)OCO2)[N+](=O)[O-]` gave a growth inhibition of 59%. In the case of `CCOC(=O)C1=C(C)NC(=O)NC1c1ccc(N(CCCl)CCCl)cc1Cl` (configuration not stated), the growth inhibition was 46%. Compound `S=C(S)N1CCOCC1` has a growth inhibition of 50%. Work on `CCOC(=O)c1ccccc1N` yielded a growth inhibition of 2%. In the case of `C[n+]1c(/C=C/c2ccc(O)c(O)c2)[se]c2ccccc21`, the growth inhibition was 3%. With `CS(=O)(=O)[O-].CS(=O)(=O)[O-].NC1CCCCC1N.[Pt+4]` (configuration not stated) the growth inhibition was 100% (active). In the case of `COc1ccc2c(c1O)-c1cccc3c1[C@@H](C2)N(CCCl)CC3`, the growth inhibition was 15%.
